Out of some 290,000 compounds screened, about 27,000 (9.3%) were called active. No stated cut-off is given here; in the data, active means inhibition mostly above about 28% (no sharp cut-off); inactive means mostly below about 43%. The sample as a whole holds a higher share of actives than the screen did.
Experiment: A qHTS for Small Molecule Inhibitors of Shiga Toxin; further: 0% is about no effect
Conditions: Vero cells, Shiga toxin protein synthesis inhibition reporter; at 38.7 µM, stronger effect = higher value
In the case of `CCn1nc(C(=O)OCC(=O)N2c3ccccc3CC2C)c2ccccc2c1=O` (stereo unspecified), the inhibition is reported as -10.9% (inactive). With `COc1cc(NS(=O)(=O)c2ccc(NC(=S)NC(=O)c3ccc(Br)cc3)cc2)ncn1` the inhibition was -2.95% (inactive). For `O=C(Nc1ccc(-c2cscn2)cc1)C1CCCN(Cc2ccc(CO)o2)C1` (stereo unspecified), the inhibition was 7.25% (inactive). For `CC1=NOC(=O)/C1=C\c1ccccc1`, the inhibition was -4.49% (inactive). For `Cc1ccc(C)c(N2CCN(C(=O)Cn3ncn4cccc4c3=O)CC2)c1`, the inhibition was -2.82% (inactive). With `CC(C)(C)NC(=O)NC(=O)COC(=O)CCC1CCCCC1` the inhibition was -9.95% (inactive). With `COc1ccc(Cn2c(=S)[nH]c3cc(C(=O)N4CCCCC4)ccc3c2=O)cc1` the inhibition was -3.58% (inactive). With `COC(=O)c1cc(S(=O)(=O)N2CCN(c3cc(C)ccc3C)CC2)c[nH]1` the inhibition was -9.79% (inactive). For `[2H]C(CCOS(N)(=O)=O)c1ccccc1` (stereo unspecified), the inhibition was -5.48% (inactive). In the case of `CC(C)C(C(=O)NCc1ccco1)N(CC1CCCO1)C(=O)CNS(=O)(=O)c1ccc(F)cc1` (stereo unspecified), the inhibition is reported as -0.539% (inactive). In the case of `Cc1cccc(NC(=O)Nc2cccc(Oc3c(F)c(F)c(F)c(F)c3F)c2)c1`, the inhibition is reported as -0.582% (inactive). With `CC1CCN(S(=O)(=O)c2ccc3[nH]c(=O)ccc3c2)CC1` the inhibition was -6.16% (inactive). With `COC(=O)c1ccc(NCC(=O)N2CCCCCC2)cc1` the inhibition was 110% (active). With `CCNCc1cc2cc(C)ccc2[nH]c1=O` the inhibition was 12% (inactive). In the case of `COc1cccc(-c2cc(C(=O)N3CCN(c4ccccc4OC)CC3)no2)c1`, the inhibition is reported as -4.9% (inactive). With `N#Cc1cccc(CN2CCC(=O)N([C@H](CO)c3ccccc3)CC2)c1` the inhibition was -4.45% (inactive). For `CN1C2C=C(N(C(=O)c3ccc(Cl)cc3)c3ccccc3)CC1CC2` (stereo unspecified), the inhibition was -14.6% (inactive). For `COCC1CCN(C(=O)CCc2nnc(C3(c4ccc(Cl)cc4)CCC3)o2)C1` (stereo unspecified), the inhibition was 59.4% (active). For `O=C(Nc1ccc(Cl)cc1)Nc1ccc(C(=O)N2CCOCC2)cc1`, the inhibition was 32.1% (inactive). For `COCn1c(C(O)c2ccccc2)cc2ccccc21` (stereo unspecified), the inhibition was -6.57% (inactive). In the case of `C=CCN1C(=O)C2(OCCCO2)c2cccc(Cl)c21`, the inhibition is reported as -3.46% (inactive). For `O=C(CNC(=O)Cc1ccccc1)N=Nc1c(O)[nH]c2ccc(Br)cc12`, the inhibition was 3.9% (inactive). In the case of `O=C(C[n+]1ccccc1)N/N=C/c1ccc(O)cc1`, the inhibition is reported as 30.3% (inactive). With `COc1ccc(CCNC(=O)c2nnc(CS(=O)(=O)c3ccccc3)o2)cc1OC` the inhibition was 5.82% (inactive). In the case of `CC1Cc2ccccc2N1C(=O)CSc1nc2ccccc2o1` (stereo unspecified), the inhibition is reported as 94.1% (active). With `Cc1nc2ccc(C(=O)N(C)CC3CCCN(CCc4ccc(Cl)cc4)C3)cc2[nH]1` (stereo unspecified) the inhibition was -8.28% (inactive). For `Cc1ccc2[nH]c(=O)c(CC(=O)O)c(-c3ccccc3)c2c1`, the inhibition was 1.65% (inactive). In the case of `COc1ccc(C(=O)COC(=O)c2ccc3ccccc3n2)cc1`, the inhibition is reported as 28.4% (inactive). With `COc1ccc(C)cc1N(CC(=O)N1CCCC1)S(=O)(=O)c1ccccc1` the inhibition was 8.24% (inactive). For `CCc1nn(CCCC(=O)Nc2ccc(C)cc2C)c(=O)c2cc3occc3n12`, the inhibition was -5.79% (inactive). In the case of `CCn1ccnc1CNC(=O)CC1C(=O)NCCN1Cc1ccc(F)cc1Cl` (stereo unspecified), the inhibition is reported as -5.69% (inactive). With `C[C@H]1CCC(=O)N([C@H](CSc2ccccc2)Cc2ccccc2)CC1` the inhibition was 6.56% (inactive). In the case of `CN1CCN(S(=O)(=O)c2ccc(NC(=O)c3ccco3)cc2)CC1`, the inhibition is reported as 47.4% (inactive). For `COc1ccc(-c2c(C#Cc3ccccc3)c3ccccc3n2C)cc1`, the inhibition was 43.7% (active). In the case of `Cc1ccc(N2CCN(c3ccc(C)cc3)C2c2ccccn2)cc1`, the inhibition is reported as 57.4% (active). For `O=C(c1cccc(S(=O)(=O)Nc2ccccc2Cl)c1)N1CCN(C(=O)c2ccco2)CC1`, the inhibition was 10.9% (inactive). For `Fc1ccccc1OCCSc1nc2ccccc2o1`, the inhibition was 110% (active). With `Cc1cc(C)c(C(=O)CSc2nc(C)cc(=O)[nH]2)c(C)c1` the inhibition was -13.9% (inactive). With `Cc1[nH]c(C)c(S(=O)(=O)N2CCN(c3cccc(C(F)(F)F)c3)CC2)c1C(=O)N1CCCCC1` the inhibition was -4.18% (inactive). For `O=C(c1cccs1)C1C(c2ccc(Br)cc2)NC(=S)NC1(O)C(F)(F)F` (stereo unspecified), the inhibition was 69.1% (active). For `Cc1cccc(N2CCN(Cc3nc(C4CC4)no3)CC2)n1`, the inhibition was 18.6% (inactive). For `C=C1CCN(C(CC(C)C)C(=O)NCc2cc(OC)c(OC)c(OC)c2)S(=O)(=O)c2ccccc21` (stereo unspecified), the inhibition was -0.34% (inactive). With `CC(C)C[C@H](NC(=O)C1CC(=O)N(c2ccc3c(c2)OCCO3)C1)C(=O)NC1CCCC1` (stereo partly specified) the inhibition was -4.71% (inactive). For `N#CCC(=O)NC1CCC(CC2CCC(NC(=O)CC#N)CC2)CC1` (stereo unspecified), the inhibition was -8.84% (inactive). In the case of `Cn1cccc1/C=N/NC(=O)c1ccc(OC(F)(F)C(F)F)cc1`, the inhibition is reported as 33.1% (active). With `Cc1cc2oc(=O)cc(CN(C)Cc3ccc(OC(F)F)cc3)c2cc1Cl` the inhibition was 17.5% (inactive). In the case of `O=C(CSc1nc(O)c(Cc2ccccc2)c(=O)[nH]1)Nc1nc2c(s1)CCCC2`, the inhibition is reported as 40.8% (active). In the case of `CCSc1nnc(-c2cc3c(s2)-c2ccccc2CC3)o1`, the inhibition is reported as 73.3% (active). With `CCc1cc(C(=O)c2ccc(OC)cc2)c(NC(=O)CN2CCN(C)CC2)s1` the inhibition was -6.04% (inactive). In the case of `c1csc(-c2nc(-c3ccncc3)no2)c1`, the inhibition is reported as 58.2% (active). In the case of `COC(=O)c1[nH]c2ccccc2c1NC(=O)CN1CCCc2ccccc21`, the inhibition is reported as 25.1% (inactive). In the case of `CC(=O)c1sc(NC(=O)CCCOc2ccccc2C)nc1C`, the inhibition is reported as -15.8% (inactive). In the case of `Cc1cc(C)nc(Nc2cc([N+](=O)[O-])ccc2C)n1`, the inhibition is reported as -5.77% (inactive). In the case of `O=C(NC1CCCC1)C1CCN(C(=O)Nc2cccc(Cl)c2)CC1`, the inhibition is reported as -5.04% (inactive). In the case of `CC1=C(C(=O)Nc2ccccc2)SCCO1`, the inhibition is reported as 52.1% (active). For `O=C(Nc1ccc(S(=O)(=O)N2CCOCC2)cc1)c1ccc2ncsc2c1`, the inhibition was 64.5% (active). With `NC(=O)c1cc(S(=O)(=O)N2CCCC2)ccc1OCc1ccc(F)cc1` the inhibition was -10.2% (inactive). For `COc1ccc(CC(=O)Nc2c(C(N)=O)oc3ccccc23)cc1`, the inhibition was 9.35% (inactive). In the case of `CCCNC(=O)CCc1c(C)nc2c(c(C)nn2-c2ccc(C)cc2)c1C`, the inhibition is reported as -2.23% (inactive). With `Cn1c(=O)[nH]c(=O)c2c1nc(Br)n2CCCCSc1nc2ccccc2o1` the inhibition was 39.4% (inactive). In the case of `CCOC(=O)c1cc(OC(=O)c2ccccc2Cl)n(-c2ccccc2)n1`, the inhibition is reported as 35.8% (inactive). In the case of `CCOC(=O)CSc1nnc(CNc2nc(-c3ccccc3)cs2)n1C`, the inhibition is reported as 9.53% (inactive). With `CCOc1ccc(N=Cc2c(O)n(-c3cccc(C)n3)c(=O)c3ccccc23)cc1` the inhibition was -15.9% (inactive). In the case of `COc1ccc(CN2CN(C3CCCC3)CSC2=S)cc1`, the inhibition is reported as 17.5% (inactive). In the case of `COc1ccc(CCNS(=O)(=O)c2cccc3cccnc23)cc1OC`, the inhibition is reported as 18.1% (inactive). For `Cc1nc(-c2ccccc2)sc1-c1nc(-c2ccccc2)ncc1S(=O)(=O)c1ccccc1`, the inhibition was -10.1% (inactive). With `CCn1c(=N)c(C(=O)NCCCOC)cc2c(=O)n3cccc(C)c3nc21` the inhibition was -7.15% (inactive). For `CC(C)(CCl)C(=O)Nc1ccc(Sc2ccc(F)cc2)cc1`, the inhibition was 83% (active). In the case of `Cc1ccc(NS(=O)(=O)c2ccc3c(c2)oc(=O)n3C)c(C)c1`, the inhibition is reported as 0.571% (inactive). With `Cc1cc(C)cc(N(CCC#N)C(=O)CN2C(=O)NC3(CCCC3)C2=O)c1` the inhibition was 23% (inactive). For `FC(F)(F)c1nnc2ccc(N3CCN(c4ccccc4)CC3)nn12`, the inhibition was -8.76% (inactive). With `Cc1cc(-c2ccc(S(=O)(=O)N3CCN(c4cccc(C(F)(F)F)c4)CC3)s2)on1` the inhibition was -3.9% (inactive). For `COc1ccc(S(=O)(=O)N(C)C)cc1NC(=O)CSc1ncccn1`, the inhibition was -6.2% (inactive). In the case of `Cc1ccc2c(c1)N(C(=O)CCC(=O)NCc1cccnc1)CCO2`, the inhibition is reported as 3.18% (inactive). In the case of `Cc1ccc2cc(/C=N/NC(=O)[C@@H]3CCCN3)c(Cl)nc2c1`, the inhibition is reported as 54.3% (active). For `COc1ccc2c(Cl)c(-c3nnco3)sc2c1`, the inhibition was -0.739% (inactive). With `Fc1cc(F)c2nc(Nc3nc4c(F)cccc4s3)sc2c1` the inhibition was 28.3% (inactive). With `O=C(/C=C/c1ccc(OCc2c(F)cccc2Cl)cc1)N1CCOCC1` the inhibition was 54.8% (inactive). With `Cc1cc(O)c(C(=O)/C=C/c2c(F)c(F)c(F)c(F)c2F)c(=O)o1` the inhibition was 68.6% (active). In the case of `O=C(NCc1ccccc1)C1CCN(C(=O)Cc2ccccc2)CC1`, the inhibition is reported as -23.8% (inactive). With `CCC(C)NC(=O)C1c2ccccc2C(=O)N1Cc1ccccc1` (stereo unspecified) the inhibition was -8.49% (inactive). In the case of `O=C(O)CCCCc1nc2ccccc2s1`, the inhibition is reported as -9.29% (inactive). With `Oc1ccc(N=Nc2nccs2)c(O)c1` the inhibition was 58.3% (active). For `CCN(CC)Cc1c(C(=O)N/N=C/c2cccc(OCc3ccc(F)cc3)c2)nnn1-c1nonc1N`, the inhibition was -1.06% (inactive). With `Cn1c(SCc2c(F)cccc2Cl)nnc1-c1cnccn1` the inhibition was 119% (active). With `c1ccc2sc(C3CCCNC3)nc2c1` (stereo unspecified) the inhibition was 69.9% (active). In the case of `COc1ccc(CCNC(=O)c2ccccc2OCc2ccccc2)cc1`, the inhibition is reported as 14.7% (inactive). In the case of `O=C(COC(=O)c1cccc(Br)c1)Nc1cccc2c1C(=O)c1ccccc1C2=O`, the inhibition is reported as 31.4% (active). With `CC(C)c1c(C(=O)N/N=C/c2ccccc2C(=O)O)nnn1-c1nonc1N` the inhibition was 0.546% (inactive). In the case of `CC(=O)NC(=S)Nc1ccc(NC(=S)NC(=O)c2ccc([N+](=O)[O-])cc2)cc1`, the inhibition is reported as -11.1% (inactive). For `CCCCC(CCC(=O)Nc1ccc(C(=O)OCC)cc1)C(=O)O` (stereo unspecified), the inhibition was -3.77% (inactive). With `COc1ccc(C(=O)NCc2cn3ccccc3n2)cc1` the inhibition was 8.12% (inactive). In the case of `Cc1ccc(C)c(NC(=O)c2ccc(OC(=O)c3ccco3)cc2)c1`, the inhibition is reported as 32.9% (inactive). For `CCn1c(COc2ccccc2)nnc1SCC(=O)Nc1ccc2c(c1)OCCO2`, the inhibition was 4.75% (inactive). For `Cc1ccc(O)c(NC(=O)COc2cc(C)ccc2C)c1`, the inhibition was -27.8% (inactive). With `O=C(NCCc1ccccn1)c1nc(Cn2cc([N+](=O)[O-])cn2)no1` the inhibition was -5.12% (inactive).
